Test results reported in PubChem BioAssay (NCATS).
Results filed as inconclusive are left out. A number with no mark means an inactive call. Calls of active or inactive are those of the source. The call rests on the fitted dose curve; in most records, active means well fitted inhibition curve with a large enough effect; inconclusive means small, poorly fitted or top-dose-only effect; inactive means no such curve, though single readings can be large or run the other way.

Test system: Zika virus NS2B-NS3 protease (linked)
Assay: 384 well plate NINDS AMC confirmatory qHTS for Zika virus inhibitors (AID 1347163); further: nearly all actives have a fitted effect of over 50% in size;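 on activity change, negative = inhibition: fluorescence of AMC released from Ac-VKTGKR-AMC peptide cleaved by the protease; top concentration of the series differs between compounds; 0% = no-inhibitor control and -100% = no-enzyme control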
Details: Recombinant NS2B-NS3 protease, Ac-VKTGKR-AMC fluorescence; series mostly up to 100 µM; activity change, negative = inhibition: at the top concentration
Description: Description: Assay Submitters (PI): Avindra Nath, Ph.D., National Institute of Neurological Disorders and Stroke (NINDS), Bethesda, MD Radhakrishnan Padmanabhan, Ph.D., Georgetown University (GU), Washington D.C. Zika Virus causes congenital defects, including microcephaly and is associated with Guillain-Barre syndrome, eningoencephalitis and myelitis in infected adult. […] Using a target-based approach, we hope to establish a screening paradigm to uncover novel, cell-active NS2B-NS3 protease (Zika Virus) specific inhibitors from NCATS' collection of small molecules using qHTS. […] Four assay panel was created to identify potential Zika Virus inhibitors. Namely, (1) GU unlinked NS2B-NS3 AMC tagged protease qHTS, (2) GU unlinked NS2B-NS3 Rhodamine tagged protease qHTS, (3) NINDS linked NS2B-NS3 AMC tagged protease qHTS, (4) NINDS linked NS2B-NS3 Rhodamine tagged protease qHTS. Active compounds are validated using a secondary assay in 384 well plate format. Early Translation Branch (ETB) National Center for Advancing Translational Sciences (NCATS), Rockville, MD National Institute of Health (NIH), Bethesda, Maryland
384-well NINDS AMC Assay The protease was diluted to 7.5 nM, 40.9 nM, or 82 nM in assay buffer and dispensed into a 96-well PCR plate (Applied Biosystems); 20 or 22 microL was transferred to a black 384-well assay plate (final protease concentration of 5 nM, 30 nM, or 60 nM, respectively). Compounds (3 microL, 1 microM - 10 mM, DMSO) were diluted and transferred to the assay plate (final concentrations ranged from 100 nM to 1 mM). Compounds were incubated with protease for ~15 minutes. The substrate, Ac-VKTGKR-AMC (Genscript), was dissolved in DMSO to a concentration of 6 mM and further diluted into assay buffer to a working concentration of 180 microM, then dispensed into a 384-well preparation plate (Eppendorf). A multichannel repeat pipettor was used to add 3 or 5 microL of substrate to the assay plate to give a final concentration of 30 microM. The plate was incubated in the dark at room temperature. After 25 minutes, the fluorescence intensity (excitation: 355 nm, emission: 460 nm) was measured and normalized to no-enzyme and no-inhibitor controls. Aprotinin39 (VWR) was used as an intraplate control.
Potency means the concentration at half of the fitted maximal effect.

SMILES	Potency	activity change, negative = inhibition [%]
O=C(N/N=C/c1ccc(O)c(O)c1)c1cc2ccccc2cc1O	50.1 µM (active)	–
CC1(C)CC[C@]2(C(=O)O)CC[C@]3(C)C(=CCC4[C@@]5(C)C[C@@H](O)[C@H](O)C(C)(C)C5CC[C@]43C)C2C1 (some centres undefined)	56.2 µM (active)	–
C=CC/C=C\C/C=C\CCCCCCCc1cccc(O)c1C(=O)O	44.7 µM (active)	–
CC1(C)CCC(C)(C)c2cc(C3(c4ccc(C(=O)O)cc4)OCCO3)ccc21	–	7.37
CCc1c(-c2ccccc2)c(-c2ccccc2)nn1-c1ccccc1-c1cccc(OCC(=O)O)c1	3.98 µM (active)	–
CCCCCCOc1cc2c(cc1N(C)c1ncc(C(=O)O)cn1)C(C)(C)CCC2(C)C	8.91 µM (active)	–
COc1cc(Nc2nc3ccccc3nc2NS(=O)(=O)c2ccc(NC(=O)c3ccc(OC)c(C)c3)cc2)cc(OC)c1	–	-24.3
COc1ccc(C(=O)n2c(C)c(Cc3cccc(O[C@@H](C)C(=O)O)c3)c3cc(OC(F)(F)F)ccc32)cc1	12.6 µM (active)	–
CC1=C(C(=O)OCc2ccccc2)C(c2ccc(-c3ccccc3)cc2)NC(=O)N1CCCCCC(=O)O (centres undefined)	3.55 µM (active)	–
O=C(O)/C=C/c1ccc(-c2ccc(O)c(C34CC5CC(CC(C5)C3)C4)c2)cc1	–	267
O=C(O)Cc1ccc2oc(-c3ccc(NC(=O)/C=C/c4ccc(Br)cc4)c(F)c3)nc2c1	–	1240
COc1ccc(Cl)c(Nc2nc3ccccc3nc2NS(=O)(=O)c2cccc(NC(=O)C(C)(C)N)c2)c1	2.51 µM (active)	–
CC(C)c1cccc2c(-c3ccccc3)cc(-c3ccc(-c4ccc(C(=O)O)cc4)[nH]3)nc12	–	70.5
O=C(Nc1ccc(S(=O)(=O)Nc2nccs2)cc1)C(c1ccccc1)c1ccccc1	–	-42.1
